The nature of test [1]: NCI Yeast Anticancer Drug Screen. Data for the rad50 strain (AID 155).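 Note: 0% = growth of vehicle-only cultures of the same strain.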 To be noted: S. cerevisiae rad50 strain growth inhibition, stronger effect = higher value. In short, it runs like this: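 Growth of the mutant yeast was measured after compound exposure and referenced to vehicle-treated cultures.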
Test [2] is described as follows: NCI Yeast Anticancer Drug Screen. Data for the mec2-1 strain (AID 157). To be noted: S. cerevisiae mec2-1 strain, stronger effect = higher value. The method, boiled down: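 Compounds were applied to mec2-1 yeast cells. Their growth was then compared with that of vehicle-treated cultures to give growth inhibition.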
The nature of test [3]: NCI Yeast Anticancer Drug Screen. Data for the sgs1 mgt1 strain (AID 161).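 Note: 0% = growth of cultures given vehicle only.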 To be noted: S. cerevisiae sgs1 mgt1 strain, stronger effect = higher value. The method, boiled down:
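Percent growth inhibition was derived by comparing compound-exposed mutant yeast with vehicle-exposed cultures. The strain carries alterations in DNA damage repair.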

Test [4] in a line: NCI Yeast Anticancer Drug Screen. Data for the cln2 rad14 strain (AID 165).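 Note: 0% = growth equal to vehicle treated cultures.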 As to conditions: S. cerevisiae cln2 rad14 strain, stronger effect = higher value. In short, it runs like this:
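Strain: cln2 rad14 yeast, altered in cell cycle control and DNA damage repair. Read-out: growth inhibition vs vehicle.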

A short description of test [5]: NCI Yeast Anticancer Drug Screen. Data for the bub3 strain (AID 167). To be noted: S. cerevisiae bub3 mutant strain, stronger effect = higher value. In short, it runs like this:
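Whole-cell yeast assay. The mutant strain was incubated with compounds, and growth inhibition was determined by comparison with vehicle-treated cells.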

The nature of test [6]: NCI Yeast Anticancer Drug Screen. Data for the mlh1 rad18 strain (AID 175). As to conditions: S. cerevisiae mlh1 rad18 strain growth inhibition, stronger effect = higher value. The method, boiled down:
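A repair-deficient yeast strain is exposed to test compound, and growth is scored relative to vehicle-treated controls.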

Setting [7] is: at 5.0 µM (retest, dose inferred, filed as 0.5).
Setting [8] is: at 50.0 µM (retest, dose inferred, filed as 5.0).

Molecules are shown by their SMILES. About 79,000 compounds went through this panel and 15% of them were active in at least one assay; those are over-represented in the sample as a whole. A number with no mark means an inactive call. Active and inactive are the calls of the source. Cut-off read from the data, not from the text of the source: active = growth inhibition above about 70%; inactive = the rest.

The values below come from PubChem BioAssay (NCI).

For the compound `O=c1[nH]c2ccccc2c2cccc(F)c12`, the growth inhibition is 12% in test [1] (setting [7]); 89% (active) in test [1] (setting [8]); 94.2% (active) in test [1] (at 50.0 µM); 10% in test [2] (setting [7]); 76% (active) in test [2] (setting [8]); 71.3% (active) in test [2] (at 50.0 µM). For the same compound, the growth inhibition in test [3] (setting [7]) was 13%; in test [3] (setting [8]) it was 88% (active); in test [3] (at 50.0 µM), 94.8% (active); in test [4] (setting [7]) it was 4%; in test [4] (setting [8]) it was 68%; in test [4] (at 50.0 µM), 69.5%. Besides, the growth inhibition in test [5] (setting [7]) was -8%; in test [5] (setting [8]), 78% (active); in test [5] (at 50.0 µM) it was 91.8% (active); in test [6] (setting [7]) it was 7%; in test [6] (setting [8]), 81% (active); in test [6] (at 50.0 µM), 86.7% (active).
In the case of `Cc1cc2ccccc2c[n+]1Cc1ccc2ccccc2n1`, the growth inhibition in test [1] (setting [7]) is -6%; in test [1] (setting [8]), -1%; in test [1] (at 50.0 µM), 53.6%; in test [2] (setting [7]), 9%; in test [2] (setting [8]), 45%; in test [2] (at 50.0 µM) it was 29.4%. Besides, the growth inhibition in test [3] (setting [7]) is -13%; in test [3] (setting [8]), 12%; in test [3] (at 50.0 µM), 65.4%; in test [4] (setting [7]), -8%; in test [4] (setting [8]) it was -24%; in test [4] (at 50.0 µM), 21.6%. The growth inhibition in test [5] (setting [7]) is -5%; in test [5] (setting [8]), 23%; in test [5] (at 50.0 µM) it was 49.3%; in test [6] (setting [7]), 1%; in test [6] (setting [8]), 41%; in test [6] (at 50.0 µM), 69.3%.
On to `CCC[CH2][Sn]([CH2]CCC)([O]C(=O)c1cc(F)ccc1F)[O]C(=O)c1cc(F)ccc1F`, for which the growth inhibition is 42% in test [1] (setting [7]); 42% in test [1] (setting [8]); 84.1% (active) in test [1] (at 50.0 µM); 25% in test [2] (setting [7]); 25% in test [2] (setting [8]); 83.6% (active) in test [2] (at 50.0 µM). In addition, the growth inhibition in test [3] (setting [7]) was 33%; in test [3] (setting [8]) it was 33%; in test [3] (at 50.0 µM), 73.1% (active); in test [4] (setting [7]) it was 13%; in test [4] (setting [8]), 13%; in test [4] (at 50.0 µM), 70.4% (active). Further, the growth inhibition was 22% in test [5] (setting [7]); 22% in test [5] (setting [8]); 79.2% (active) in test [5] (at 50.0 µM); 20% in test [6] (setting [7]); 20% in test [6] (setting [8]); 78.2% (active) in test [6] (at 50.0 µM).
Regarding `[O-][n+]1c2ccccc2nc2cc(Cl)ccc21`, the growth inhibition in test [1] (setting [7]) was -114%; in test [1] (setting [8]), 11%; in test [1] (at 50.0 µM), 92.2% (active); in test [2] (setting [7]), -35%; in test [2] (setting [8]), -32%; in test [2] (at 50.0 µM), 21.6%. The growth inhibition in test [3] (setting [7]) is -53%; in test [3] (setting [8]), 6%; in test [3] (at 50.0 µM) it was 68.5%; in test [4] (setting [7]), -64%; in test [4] (setting [8]), -46%; in test [4] (at 50.0 µM), 25.6%. The growth inhibition in test [5] (setting [7]) was -47%; in test [5] (setting [8]) it was -1%; in test [5] (at 50.0 µM) it was 48.1%; in test [6] (setting [7]), -105%; in test [6] (setting [8]), -17%; in test [6] (at 50.0 µM), 84.8% (active).
Regarding `CC(=O)O[C@H]1[C@@H]2CC(C)(C)CC2=C(C=O)C2(C=O)CC12C` (stereo not given in full), the growth inhibition in test [1] (setting [7]) was 40%; in test [1] (setting [8]), 99% (active); in test [1] (at 50.0 µM), 99.5% (active); in test [2] (setting [7]), 65%; in test [2] (setting [8]), 100% (active); in test [2] (at 50.0 µM) it was 99.5% (active). The growth inhibition was 62% in test [3] (setting [7]); 99% (active) in test [3] (setting [8]); 99.7% (active) in test [3] (at 50.0 µM); 37% in test [4] (setting [7]); 99% (active) in test [4] (setting [8]); 99.2% (active) in test [4] (at 50.0 µM). The growth inhibition in test [5] (setting [7]) was 54%; in test [5] (setting [8]), 99% (active); in test [5] (at 50.0 µM) it was 46.8%; in test [6] (setting [7]), 55%; in test [6] (setting [8]), 99% (active); in test [6] (at 50.0 µM), 99.7% (active).
Turning to `COc1ccc(C2SC(N)=Nc3c2c(C)nn3C(=O)c2ccccc2O)cc1OC` (stereo not given), the growth inhibition in test [1] (setting [7]) is -9%; in test [1] (setting [8]), 74% (active); in test [1] (at 50.0 µM), 53.3%; in test [2] (setting [7]) it was -15%; in test [2] (setting [8]), 81% (active); in test [2] (at 50.0 µM), 35.2%. Besides, the growth inhibition in test [3] (setting [7]) was -8%; in test [3] (setting [8]) it was 70% (active); in test [3] (at 50.0 µM), 75.3% (active); in test [4] (setting [7]), -20%; in test [4] (setting [8]) it was 24%; in test [4] (at 50.0 µM), -19%. The growth inhibition in test [5] (setting [7]) was -19%; in test [5] (setting [8]), 31%; in test [5] (at 50.0 µM) it was 74.3% (active); in test [6] (setting [7]) it was 1%; in test [6] (setting [8]) it was 91% (active); in test [6] (at 50.0 µM), 65.5%.
Take `CC1(C)CC(=O)C(/C=N/c2nc(-c3cccc([N+](=O)[O-])c3)cs2)=C(O)C1`: the growth inhibition is 17% in test [1] (setting [7]); 99% (active) in test [1] (setting [8]); 99% (active) in test [1] (at 50.0 µM); 15% in test [2] (setting [7]); 99% (active) in test [2] (setting [8]); 99% (active) in test [2] (at 50.0 µM). For the same compound, the growth inhibition in test [3] (setting [7]) was 5%; in test [3] (setting [8]) it was 99% (active); in test [3] (at 50.0 µM), 99% (active); in test [4] (setting [7]), -7%; in test [4] (setting [8]), 99% (active); in test [4] (at 50.0 µM), 98.5% (active). In addition, the growth inhibition in test [5] (setting [7]) was 20%; in test [5] (setting [8]), 99% (active); in test [5] (at 50.0 µM) it was 99.1% (active); in test [6] (setting [7]) it was 14%; in test [6] (setting [8]) it was 99% (active); in test [6] (at 50.0 µM), 99% (active).
As to `CC(=O)OCCC1=CCC2CC1C2(C)C` (stereo not given), the growth inhibition in test [1] (setting [7]) is -2%; in test [1] (setting [8]), 2%; in test [1] (at 50.0 µM) it was -22.6%; in test [2] (setting [7]), -40%; in test [2] (setting [8]) it was 4%; in test [2] (at 50.0 µM), 7.2%. Further, the growth inhibition is -3% in test [3] (setting [7]); 4% in test [3] (setting [8]); -12.8% in test [3] (at 50.0 µM); -6% in test [4] (setting [7]); -7% in test [4] (setting [8]); 23.4% in test [4] (at 50.0 µM). Further, the growth inhibition in test [5] (setting [7]) was -10%; in test [5] (setting [8]), -5%; in test [5] (at 50.0 µM), -16.2%; in test [6] (setting [7]), -3%; in test [6] (setting [8]), 3%; in test [6] (at 50.0 µM) it was -10.7%.
Consider `C/C(=N\NC(=S)N1CCCCCC1)c1cccc2cccnc12`, for which the growth inhibition was -3% in test [1] (setting [7]); 14% in test [1] (setting [8]); 94.2% (active) in test [1] (at 50.0 µM); -5% in test [2] (setting [7]); 44% in test [2] (setting [8]); 83.9% (active) in test [2] (at 50.0 µM). Moreover, the growth inhibition in test [3] (setting [7]) is 7%; in test [3] (setting [8]), 30%; in test [3] (at 50.0 µM), 97.6% (active); in test [4] (setting [7]), -19%; in test [4] (setting [8]) it was 2%; in test [4] (at 50.0 µM), 94.4% (active). Moreover, the growth inhibition in test [5] (setting [7]) is -4%; in test [5] (setting [8]), 26%; in test [5] (at 50.0 µM), 87.5% (active); in test [6] (setting [7]), -9%; in test [6] (setting [8]), 22%; in test [6] (at 50.0 µM), 86.2% (active).
As to `COC(=O)/C(C(C)=O)=C(\OC(C)=O)c1ccc(OC)c(OC)c1`, the growth inhibition in test [1] (setting [7]) was -14%; in test [1] (setting [8]) it was 80% (active); in test [1] (at 50.0 µM), 93.5% (active); in test [2] (setting [7]) it was -11%; in test [2] (setting [8]), 93% (active); in test [2] (at 50.0 µM) it was 91% (active). Also, the growth inhibition in test [3] (setting [7]) is -5%; in test [3] (setting [8]), 88% (active); in test [3] (at 50.0 µM), 46.2%; in test [4] (setting [7]) it was -11%; in test [4] (setting [8]), 85% (active); in test [4] (at 50.0 µM) it was 95.5% (active). For the same compound, the growth inhibition in test [5] (setting [7]) was -2%; in test [5] (setting [8]), 86% (active); in test [5] (at 50.0 µM) it was 98.1% (active); in test [6] (setting [7]), -19%; in test [6] (setting [8]), 91% (active); in test [6] (at 50.0 µM) it was 60%.
